Test results as given in PubChem BioAssay (NCI).
Compounds without any hit were thinned out: in the full panel of roughly 83,000, 20% have a hit.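 Interpretation: 100, growth as untreated; towards 0, rising growth inhibition; 0, no net growth; 0 to -100, cell death. Compounds scoring below 10 were considered active.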 Unmarked numbers belong to inactive results. Active and inactive are the calls of the source.

Assays:
Experiment in all cases: NCI-60 one-dose screen, 48 h (100 = growth as untreated, 0 = no growth, -100 = all killed)
Conditions in all cases: 10 µM unless noted
[1] = tested on: DU-145 prostate
[2] = tested on: K-562 leukemia
[3] = tested on: MALME-3M melanoma
[4] = tested on: MDA-MB-231 breast
[5] = tested on: RXF 393 renal
[6] = tested on: SF-268 CNS
[7] = tested on: SF-295 CNS
[8] = tested on: SF-539 CNS
[9] = tested on: UACC-257 melanoma
[10] = tested on: HCT-15 colon
[11] = tested on: HT29 colon
[12] = tested on: SNB-75 CNS
[13] = tested on: SNB-19 CNS
[14] = tested on: U251 CNS
[15] = tested on: PC-3 prostate
[16] = tested on: SK-MEL-5 melanoma
[17] = tested on: UACC-62 melanoma
[18] = tested on: LOX IMVI melanoma
[19] = tested on: SK-MEL-28 melanoma

SMILES | growth [1] | growth [2] | growth [3] | growth [4] | growth [5] | growth [6] | growth [7] | growth [8] | growth [9] | growth [10] | growth [11] | growth [12] | growth [13] | growth [14] | growth [15] | growth [16] | growth [17] | growth [18] | growth [19]
O=C(Nc1cccc(C(F)(F)F)c1)Nc1cccc(C(F)(F)F)c1 | 25% | 11.5% | -17.1% (active) | -34.8% (active) | 22.7% | 22.7% | 4.86% (active) | 19.5% | -32.9% (active) | 10.7% | 3.56% (active) | 11.1% | 10.7% | -15.3% (active) | 6.31% (active) | -72.5% (active) | 10.6% | 8.64% (active) | 26.8%
COc1cc(C2CC(=O)Nc3c2c(C)nn3-c2nc3ccccc3[nH]2)cc2c1OCC(=O)N2 (stereo unspecified) | 111% | 89.3% | 117% | 55.8% | -0.584% (active) | 48.8% | 19.1% | 50.6% | 69.6% | 95.3% | 66.9% | 19.3% | 49.1% | 55.2% | 69.1% | 52.3% | 65.5% | 51.2% | 65.4%
CCCCCCCCn1ccc2cc(NC(=O)Cn3cc(CN4CCCC4)nn3)ccc21 | 66.9% | 2.29% (active) | -63.3% (active) | 11.6% | 44.6% | 46.2% | -68.3% (active) | 78.9% | 51.6% | -45.6% (active) | -57.8% (active) | 96.6% | 0.775% (active) | -35.5% (active) | 64.9% | 30.7% | -82.1% (active) | -85.1% (active) | -70.9% (active)
COc1cccc(-c2nn(-c3ccccc3)cc2-c2ccnc(NCCNC(=O)Nc3ccc(Cl)c(Cl)c3)c2)c1 | 2.24% (active) | 2.28% (active) | 25.3% | -22.9% (active) | -9.27% (active) | 9.11% (active) | 2.94% (active) | -0.925% (active) | 16% | 7.83% (active) | -20.5% (active) | -1.39% (active) | 28.9% | -11.6% (active) | 4.19% (active) | 3.01% (active) | -14.2% (active) | -68.8% (active) | 16.1%
